According to the supplement of paper PMC12808144:
A number with no mark means an inactive call.

Each compound was assayed on Mel-DCC-11-R (assay: cell viability relative to DMSO control (fraction of DMSO control); higher = less cytotoxic, active = 0.8 or less). Settings: 1 µM; 120 h; vemurafenib co-treatment 8 µM.
Outline: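 For 120 h, duplicate wells of 384-well plates held 1 µM of each of 315 approved anti-cancer drugs (TargetMol), spotted acoustically before cells were added in 40 µl per well. Immortalized NHEM-hTERT melanocytes were seeded at 2500/well, and patient-derived Mel-DCC-11 plus its resistant subline Mel-DCC-11-R at 1500/well. The subline was run both without and with 8 µM of its selecting drug, and ATPlite 1step luminescence was read. Viability was normalised to vehicle-treated wells and averaged over the two replicates.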
`CS(=O)(=O)CCNCc1ccc(-c2ccc3ncnc(Nc4ccc(OCc5cccc(F)c5)c(Cl)c4)c3c2)o1.Cc1ccc(S(=O)(=O)O)cc1.Cc1ccc(S(=O)(=O)O)cc1` [Lapatinib Ditosylate] gave a cell viability of 0.885.
With `CCN1CCN(Cc2ccc(Nc3ncc(F)c(-c4cc(F)c5nc(C)n(C(C)C)c5c4)n3)nc2)CC1` [Abemaciclib] the cell viability was 0.669 (active).
Compound `S=c1nc[nH]c2nc[nH]c12` [Mercaptopurine] has a cell viability of 0.993.
Compound `Nc1nc(F)nc2c1ncn2[C@@H]1O[C@H](COP(=O)(O)O)[C@@H](O)[C@@H]1O` [Fludarabine Phosphate] has a cell viability of 1.16.
For `Cc1cn(-c2cc(NC(=O)c3ccc(C)c(Nc4nccc(-c5cccnc5)n4)c3)cc(C(F)(F)F)c2)cn1` [Nilotinib], the cell viability was 1.06.
Compound `Nc1nc(F)nc2c1ncn2[C@@H]1O[C@H](CO)[C@@H](O)[C@@H]1O` [Fludarabine] has a cell viability of 0.977.
`Cc1cn(-c2cc(NC(=O)c3ccc(C)c(Nc4nccc(-c5cnccn5)n4)c3)cc(C(F)(F)F)c2)cn1` [Radotinib] gave a cell viability of 1.27.
Compound `COc1cc2nccc(Oc3ccc(NC(=O)Nc4cc(C)on4)c(Cl)c3)c2cc1OC` [Tivozanib] has a cell viability of 1.08.
Work on `O=C(NC(Cc1cc(=O)[nH]c2ccccc12)C(=O)O)c1ccc(Cl)cc1` (stereo unspecified) [Rebamipide] yielded a cell viability of 1.24.
For `Cn1cnc2c(F)c(Nc3ccc(Br)cc3F)c(C(=O)NOCCO)cc21` [Binimetinib], the cell viability was 0.406 (active).
`C=C(c1ccc(C(=O)O)cc1)c1cc2c(cc1C)C(C)(C)CCC2(C)C` [Bexarotene] gave a cell viability of 1.59.
For `O=NN(CCCl)C(=O)NC1CCCCC1` [Lomustine], the cell viability was 1.11.
In the case of `Cc1nc(Nc2ncc(C(=O)Nc3c(C)cccc3Cl)s2)cc(N2CCN(CCO)CC2)n1` [Dasatinib], the cell viability is reported as 1.58.
`O=C(O)C1CSCN1` (stereo unspecified) [Thioproline] showed a cell viability of 1.08.
`CCCCc1nc2cc(/C=C/C(=O)NO)ccc2n1CCN(CC)CC` [Pracinostat] was tested, and the cell viability was 0.453 (active).
`COc1cc([C@@H]2c3cc4c(cc3[C@@H](O[C@@H]3O[C@@H]5CO[C@@H](C)O[C@H]5[C@H](O)[C@H]3O)C3COC(=O)C32)OCO4)cc(OC)c1O` (stereo partly specified) [Etoposide] gave a cell viability of 0.859.
For `Nc1c2ccccc2nc2ccccc12` [Aminacrine], the cell viability was 1.2.
In the case of `O=C(/C=C/c1cccc(S(=O)(=O)Nc2ccccc2)c1)NO` [Belinostat], the cell viability is reported as 0.659 (active).
With `COC(=O)N[C@@H](C)CNc1nccc(-c2cn(C(C)C)nc2-c2cc(Cl)cc(NS(C)(=O)=O)c2F)n1` [Encorafenib] the cell viability was 0.74 (active).
Work on `CCc1cn([C@H]2C[C@H](O)[C@@H](CO)O2)c(=O)[nH]c1=O` [Edoxudine] yielded a cell viability of 0.802.
In the case of `Nc1nc(Cl)nc2c1ncn2[C@H]1C[C@H](O)[C@@H](CO)O1` [Cladribine], the cell viability is reported as 0.722 (active).
`COc1cc([C@H]2Oc3cc([C@H]4Oc5cc(O)cc(O)c5C(=O)[C@@H]4O)ccc3O[C@@H]2CO)ccc1O` [Silibinin] was tested, and the cell viability was 0.914.
`CC1=C(/C=C/C(C)=C/C=C/C(C)=C/C(=O)O)C(C)(C)CCC1` [Tretinoin] was tested, and the cell viability was 1.19.
With `CC(C)(S)[C@@H](N)C(=O)O` [Artamine] the cell viability was 1.25.
Work on `CC1=C(CC(=O)O)c2cc(F)ccc2/C1=C\c1ccc(S(C)=O)cc1` (stereo unspecified) [Sulindac] yielded a cell viability of 1.03.
With `C/C=C1/NC(=O)[C@H]2CSSCC/C=C/[C@H](CC(=O)N[C@H](C(C)C)C(=O)N2)OC(=O)[C@H](C(C)C)NC1=O` [Romidepsin] the cell viability was 0.0432 (active).
In the case of `CC(COc1ccccc1)N(CCCl)Cc1ccccc1.Cl` (stereo unspecified) [Phenoxybenzamine hydrochloride], the cell viability is reported as 1.15.
Work on `Cn1nnc2c(C(N)=O)ncn2c1=O` [Temozolomide] yielded a cell viability of 0.874.
`CN(C)CCOc1ccc(/C(=C(/CCCl)c2ccccc2)c2ccccc2)cc1` [Toremifene] gave a cell viability of 1.26.
`COc1ccc(C[C@H](N)C(=O)N[C@H]2[C@@H](O)[C@H](n3cnc4c(N(C)C)ncnc43)O[C@@H]2CO)cc1.Cl.Cl` [Puromycin dihydrochloride] was tested, and the cell viability was 0.58 (active).
With `CN(C)CCOc1ccc(/C(=C(/CCCl)c2ccccc2)c2ccccc2)cc1.O=C(O)CC(O)(CC(=O)O)C(=O)O` [Toremifene citrate] the cell viability was 1.19.
